# Laboratory results from PubChem BioAssay AID777 (Sanford-Burnham Center for Chemical Genomics, 2007).
# Among all 96,000 compounds or so, about 19,000 (20%) were called active. A selection follows. Unmarked numbers belong to inactive results.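 Rule for the calls: active = blocking of liver enzyme CYP2C9 beyond about 50% at 5 µM (limit read from the data); inactive = the rest.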
# Biological target: Cytochrome P450 2C9 (Homo sapiens) (UniProt P11712)
# Assay: blockers of cytochrome P450 2C9 activity – biochemical, luminescence, ADME assay, primary screen (AID 777)
# Conditions: CYP2C9 Supersomes, luciferin-H conversion, at 5 µM, hits give high values
# Cytochrome P450 2C9 (Homo sapiens), sequence (P11712 whole entry, looked up): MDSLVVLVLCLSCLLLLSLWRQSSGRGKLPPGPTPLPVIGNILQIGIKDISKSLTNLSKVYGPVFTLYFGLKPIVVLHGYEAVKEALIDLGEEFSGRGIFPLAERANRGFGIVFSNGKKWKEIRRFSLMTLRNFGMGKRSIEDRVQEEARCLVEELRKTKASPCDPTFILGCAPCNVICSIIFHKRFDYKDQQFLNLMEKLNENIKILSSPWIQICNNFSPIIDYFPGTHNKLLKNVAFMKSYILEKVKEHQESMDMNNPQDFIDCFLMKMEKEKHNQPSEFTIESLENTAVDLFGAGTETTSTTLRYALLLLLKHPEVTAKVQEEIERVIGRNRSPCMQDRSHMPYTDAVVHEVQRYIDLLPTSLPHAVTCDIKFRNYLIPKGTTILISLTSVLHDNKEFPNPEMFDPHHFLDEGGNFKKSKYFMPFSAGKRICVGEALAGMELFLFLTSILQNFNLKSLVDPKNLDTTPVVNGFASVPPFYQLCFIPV
row,SMILES,inhibition
1,Cc1cc(C(=O)CSc2nc(N)cc(=O)[nH]2)c(C)n1CCc1ccc(Cl)cc1,11.4%
2,CCOc1cc(C2C(C(=O)OC)=CN(C3CCCC3)C=C2C(=O)OC)cc(Br)c1O,-9.6%
3,COc1ccc(CC(=O)Nc2sc(Cc3ccccc3)c(C)c2C(N)=O)cc1,20.4%
4,COc1ccc(Br)cc1S(=O)(=O)N1CCN=C1C,-27.3%
5,COc1ccc2c(Cl)c(C(=O)NCc3ccco3)sc2c1,-31.6%
6,Cc1nc2nc(COc3ccccc3)[nH]n2c(=O)c1C,1.1%
7,COC(=O)[C@H](Cc1ccccc1)NC(=O)N1CC(C)OC(C)C1 (stereo not given in full),4.3%
8,Cc1cccc2nc(CNc3ccc(F)cc3)cn12,38.8%
9,CSc1ccc(C#N)cc1NC(=O)c1ccc(Cl)cc1,6.3%
10,Cc1ccc(C(C(=O)NCc2ccco2)N(CC2CCCO2)C(=O)Cn2nnc3ccccc32)cc1 (stereo not given),14.4%
11,Cc1ccc(F)c(NC(=O)CCc2ccccc2)c1,-15.7%
12,C=CCn1c(SCC(=O)c2ccc(Br)cc2)nnc1C(C)NC(=O)Cc1ccc(OC)cc1 (stereo not given),30.7%
13,Cn1c(-c2sc3cc(C(F)(F)F)cnc3c2-c2ccccc2)n[nH]c1=S,51.7% (active)
14,Cc1n[nH]c(=S)n1/N=C/c1ccc(Br)o1,4.5%
15,CCOC(=O)NC(C(F)(F)F)(C(F)(F)F)P(=O)(c1ccccc1)c1ccccc1,-2.2%
16,CN1OC(COC(=O)c2ccc(Cl)cc2)CC1c1ccccc1 (stereo not given),37.4%
17,Cc1nc(CNS(=O)(=O)c2ccc(Oc3ccccc3)cc2)cs1,39.1%
18,COCCN(CC(=O)Nc1ccccc1C)S(=O)(=O)c1ccc(S(=O)(=O)N2CCCC2)cc1,16.5%
19,COc1ccc(S(=O)(=O)N2CCN(c3ncnc4c(-c5ccccc5)nsc34)CC2)cc1,51.9% (active)
20,CCOP1(=O)C=C(C(C)(C)C)OC1c1ccc(F)cc1 (stereo not given),-21.5%
21,O=C(NCCN1C(=O)C2C3C=CC(C3)C2C1=O)Nc1ccccn1 (stereo not given),-16.2%
22,Nc1c(-c2ccc(F)cc2)cnn1C1CCS(=O)(=O)C1 (stereo not given),-14.9%
23,O=C(NCc1ccc(Cl)cc1)c1cc2c(nc3sccn32)s1,17.9%
24,CCOC(=O)c1c(-c2ccccc2)csc1NC(=S)NC(=O)c1ccccc1,55% (active)
25,O=C(c1ccccc1)N1CCN(c2ccc([N+](=O)[O-])c(NCc3ccco3)c2)CC1,87.1% (active)

row,SMILES,inhibition
1,Cc1occc1C(=O)Nc1nnc(-c2ccncc2)s1,90.1% (active)
2,CC(=O)c1cccc(NC(=O)C2CCCN2S(=O)(=O)c2cccc3nsnc23)c1 (stereo not given),92.8% (active)
3,Cc1nnc(N(Cc2ccco2)C(=O)c2ccno2)s1,11.2%
4,Cc1ccccc1N1C(=O)C2ON(c3ccccc3)C(c3ccncc3)C2C1=O (stereo not given),65.9% (active)
5,Cc1ccc(-c2noc(CCC(N)=O)n2)cc1,6.1%
6,COn1c(=O)c(=O)n(OC)c2ccccc21,3.2%
7,Cc1nc2ccc(NC(=O)C(F)(F)F)cc2o1,4.8%
8,CC(=O)Oc1cccc(N2C(=O)CC(Nc3ccc(N4CCOCC4)cc3)C2=O)c1 (stereo not given),19.9%
9,CCOc1ccc(C(=O)N(Cc2ccc(N(C)C)cc2)C2CCS(=O)(=O)C2)cc1 (stereo not given),65.3% (active)
10,CCOC(=O)C1CCN(C(=O)C2CCN(S(=O)(=O)c3c(C)noc3C)CC2)CC1,10.2%
11,Cc1cc(C)n(C(=O)c2ccc(S(=O)(=O)N3CCCC3)cc2)n1,86.9% (active)
12,Cc1nn(-c2ccccc2)c(CC(C)(C)C(=O)O)c1C(=O)O,-10.3%
13,CCOc1cc(/C=N/n2cnnc2)c(Br)cc1O,43.2%
14,N#CCCN(CCC#N)c1nnc(-c2ccccc2)s1,2.8%
15,O=S(=O)(c1ccc(Br)cc1)c1nc(-c2ccccc2)oc1NCc1cccnc1,17.3%
16,CCOc1ccc(OCC)c(NC(=O)CN(C)S(=O)(=O)c2cccc3nsnc23)c1,-23.4%
17,Cc1cc(NC(=O)COC(=O)c2ccc(F)c(S(=O)(=O)N3CCOCC3)c2)no1,-0.2%
18,Cc1cc2c(c(=O)n1C)C(C(C)C)C(C#N)=C(N)O2 (stereo not given),9.3%
19,Clc1ccc(Cl)c(Oc2ccc(Oc3nc(Cl)ccc3Cl)cc2)n1,-102%
20,COC(=O)CSc1nc(C2CC2)nc2ccccc12,48%
21,C/C(=N/NC(=O)c1cc(Cl)ccc1O)C12CC3CC(CC(C3)C1)C2,24.2%
22,Cc1occc1C(=O)Nc1nnc(C2CCCCC2)s1,0.6%
23,CCC(=O)N(Cc1ccccc1)c1ccccn1,-7.1%
24,CCCc1nc2ccccc2c(C(=O)OCc2nnc(-c3cc(OC)c(OC)c(OC)c3)o2)c1CC,67.5% (active)
25,Cc1c(C(=O)NCC2CCCO2)sc2nc(-c3ccccc3)cn12 (stereo not given),28.3%
